The values below come from PubChem BioAssay (NCI).

Compounds without any hit were thinned out: in the full panel of roughly 83,000, 20% have a hit.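 Treatment: one concentration, 48 hours, 96-well format. Scoring: percent growth, with anything below 10 considered active.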 A number with no mark means an inactive call. Activity calls are given as the source filed them.

The first assay relates to SNB-19 CNS. The assay is described as follows: NCI-60 one-dose screen, 48 h (100 = growth as untreated, 0 = no growth, -100 = all killed). The following applies: 10 µM unless noted.
For the molecule `CC/C(=C(/c1ccc(Cl)cc1)c1ccc(OCCN2CCCC2)cc1)c1ccc(OC)cc1`, the growth is 80.1%.

As to `Nc1ncnc2c1N=C(c1ccc(Cl)cc1)CC(c1ccc3c(c1)OCO3)N2` (stereo not given), the growth is 86.4%.

`N=C(N)c1ccc(-c2ccc(-c3ccc(F)cc3)o2)o1`: the growth is 26.7%.

On to `CCCCC(=O)c1ccco1`, for which the growth is 86.4%.

For `C/C(=C(/c1ccc(Cl)cc1)c1ccc(OCCN2CCCC2)cc1)c1ccc(Cl)cc1`, the growth is 85.8%.

For `COC(=O)c1c2c(c[n+]([O-])c1C)C(=O)C(NCc1ccccc1)=CC2=O`, the growth was -23.8% (active).

For `Fc1ccc(-c2nn(-c3ccccc3)cc2-c2nc3ccccc3o2)cc1`, the growth is 67.3%.

Take `COc1ccc2c3c([nH]c2c1)C(=O)c1nc(C)ccc1C3=O`: the growth is 46.1%.

For `CCN(C(=O)N1CCN(c2cc3c(cc2F)c(=O)c(C(=O)O)cn3C2CC2)CC1)c1nc(-c2ccc(Cl)cc2)cs1`, the growth was 15.6%.

`CCCNC(=O)Oc1ccc(/C(=C(/C)Cc2ccc(OC)cc2)c2ccc(OCCCN(C)C)cc2)cc1`: the growth was 88.8%.

As to `CC(=O)OCc1nc(C#N)c(N(C)C)o1`, the growth was 95.9%.

In the case of `Cn1ccnc1C(=O)C(=O)Nc1ccc(CC(=O)Nc2ccccc2)cc1`, the growth is 96.5%.

Turning to `O=C(CN1C(=O)CCC1=O)Nc1ncc(Cc2ccc(F)cc2)s1`, the growth was 96.3%.

Turning to `CNc1nc(S(=O)c2ccc(C#N)cc2)nc2ccccc12` (stereo not given), the growth was 90.8%.

`Cn1c(-c2ccc(Br)cc2)c(O)c(=O)c2c(F)cccc21`: the growth is 52.8%.

Consider `CCN(CC)CCCN1C(=O)c2c(c(C)c3c(oc4cc(O)ccc43)c2C)C1=O`, for which the growth is -82.8% (active).

In the case of `Cn1ccc2c3c(ccc21)CC3=O`, the growth is 105%.

Consider `O=C1N[C@@H]2NC(=[N+]3CCOCC3)N[C@@H]2N1`, for which the growth was 96%.

Consider `CCCCCOc1ccc(C(=O)/C(Br)=C/C(=O)O)cc1`, for which the growth is 98.8%.

For the molecule `O=C(/C=C/c1ccccc1)c1cccc(OCCCOc2cccc(C(=O)/C=C/c3ccccc3)c2)c1`, the growth was 85.7%.

Consider `O=C(Cc1ccccc1)Nc1nc(O)c(/C=C2\C(=O)C=Cc3ccccc32)s1`, for which the growth is 92.3%.

Regarding `Nc1c(C(=O)Nc2ccncc2)sc2nc3c(cc12)CCCCCC3`, the growth is 84.1%.

Take `COc1ccc(C(=O)Nc2cccc(C3CC(=O)c4c(cc(OC)c(OC)c4OC)O3)c2)cc1` (stereo not given): the growth was 18.3%.

For `O=C(c1cc2ccccc2o1)c1nn(-c2ccccc2)/c(=N/N=Cc2cn(-c3ccccc3)nc2-c2cc3ccccc3oc2=O)s1`, the growth is 101%.

In the case of `CCCCCCCCCCCCCCCCCCOc1ccccc1CC(=O)NCC[N+]1(C)CCCC1`, the growth is 35.2%.

Consider `O=C(CSc1nc(-c2ccccc2)[nH]c1S(=O)(=O)c1ccccc1)NC1CC1`, for which the growth is 101%.

With `CC(C)N1CCN(Cc2ccc3c(NNC(=O)c4ccccc4)nc4cc(F)ccc4n23)CC1`, the growth was 29.7%.

On to `O=S(=O)(NCCCNc1nccc(-c2c(-c3ccc(F)c(O)c3)nc3occn23)n1)c1ccccc1`, for which the growth was 113%.

With `COc1cc(-c2csc(NC(=O)c3cc(-n4cnc(C)c4)cc(C(F)(F)F)c3)n2)cc(OC)c1OC`, the growth was 62.2%.

Take `COc1cc2c(c(OC)c1OC)CCC(c1cccc(C(=O)Nc3cccc(Br)c3)c1)O2` (stereo not given): the growth was 81.6%.

Regarding `Cc1nn(-c2ccccc2)c(Oc2ccccn2)c1-c1nc2ccccc2s1`, the growth is 100%.

As for `CSc1nnc(-c2cnn3c2NC(c2ccccc2)C3)n1-c1ccc(C(F)(F)F)cc1` (stereo not given), the growth is 66.9%.

With `Cc1ccc(-c2cc(-c3ccc(Cl)cc3)nc(NC(=O)c3cccnc3)n2)cc1`, the growth is 94.6%.

On to `CC1=C(C(=O)OC(C)C)C(c2ccc3c(c2)OCO3)NC(=S)N1` (stereo not given), for which the growth is 95.4%.

As to `CCOC(=O)c1c2c(n3ccc(C)cc13)C(=O)c1ccccc1C2=O`, the growth was 98.4%.

On to `O=S(=O)(NCCNc1cc(-c2c(-c3cccc(O)c3)nc3sccn23)ccn1)c1ccc(C(F)(F)F)cc1`, for which the growth was 54.8%.

Take `Cc1nc2ncnc(Cl)c2[nH]1`: the growth is 99.7%.

For the molecule `N#Cc1nn(-c2cc(=O)[nH]c3ccc(Cl)cc23)c(N)c1C#N`, the growth is 98.8%.

Consider `C#COc1cccc(Nc2ncnc3ncc(NC(=O)CCl)cc23)c1`, for which the growth was 20% [6.25 µM].

As to `COC(=O)[C@]1(C)CCC[C@]2(C)[C@H]3C[C@H]4C(C(C)C)=C[C@]3(CC[C@H]21)[C@H]1[C@@H]4[C@@H](OCCC#N)CC[C@@H]1OCCC#N`, the growth was 52.3%.

The subject of another assay is U251 CNS. The description is as above. The following applies: 10 µM unless noted.
As to `CC/C(=C(/c1ccc(Cl)cc1)c1ccc(OCCN2CCCC2)cc1)c1ccc(OC)cc1`, the growth is 45.3%.

Regarding `Nc1ncnc2c1N=C(c1ccc(Cl)cc1)CC(c1ccc3c(c1)OCO3)N2` (stereo not given), the growth was 92.8%.

`N=C(N)c1ccc(-c2ccc(-c3ccc(F)cc3)o2)o1`: the growth was -11.7% (active).

Turning to `CCCCC(=O)c1ccco1`, the growth was 102%.

On to `C/C(=C(/c1ccc(Cl)cc1)c1ccc(OCCN2CCCC2)cc1)c1ccc(Cl)cc1`, for which the growth was 68.6%.

`COC(=O)c1c2c(c[n+]([O-])c1C)C(=O)C(NCc1ccccc1)=CC2=O`: the growth is -57.4% (active).

Turning to `Fc1ccc(-c2nn(-c3ccccc3)cc2-c2nc3ccccc3o2)cc1`, the growth was 33.4%.

In the case of `COc1ccc2c3c([nH]c2c1)C(=O)c1nc(C)ccc1C3=O`, the growth is 45.6%.

Regarding `CCN(C(=O)N1CCN(c2cc3c(cc2F)c(=O)c(C(=O)O)cn3C2CC2)CC1)c1nc(-c2ccc(Cl)cc2)cs1`, the growth was 15.1%.

Turning to `CCCNC(=O)Oc1ccc(/C(=C(/C)Cc2ccc(OC)cc2)c2ccc(OCCCN(C)C)cc2)cc1`, the growth was 63.5%.

Consider `CC(=O)OCc1nc(C#N)c(N(C)C)o1`, for which the growth is 95.5%.

Regarding `Cn1ccnc1C(=O)C(=O)Nc1ccc(CC(=O)Nc2ccccc2)cc1`, the growth was 108%.

With `O=C(CN1C(=O)CCC1=O)Nc1ncc(Cc2ccc(F)cc2)s1`, the growth was 97.5%.

For `CNc1nc(S(=O)c2ccc(C#N)cc2)nc2ccccc12` (stereo not given), the growth was 83.1%.

Take `Cn1c(-c2ccc(Br)cc2)c(O)c(=O)c2c(F)cccc21`: the growth was 34.3%.

Consider `CCN(CC)CCCN1C(=O)c2c(c(C)c3c(oc4cc(O)ccc43)c2C)C1=O`, for which the growth was -88.8% (active).

Consider `Cn1ccc2c3c(ccc21)CC3=O`, for which the growth was 111%.

On to `O=C1N[C@@H]2NC(=[N+]3CCOCC3)N[C@@H]2N1`, for which the growth is 97.2%.

On to `CCCCCOc1ccc(C(=O)/C(Br)=C/C(=O)O)cc1`, for which the growth is 86.7%.

On to `O=C(/C=C/c1ccccc1)c1cccc(OCCCOc2cccc(C(=O)/C=C/c3ccccc3)c2)c1`, for which the growth is 64.3%.

`O=C(Cc1ccccc1)Nc1nc(O)c(/C=C2\C(=O)C=Cc3ccccc32)s1`: the growth was 101%.

Regarding `Nc1c(C(=O)Nc2ccncc2)sc2nc3c(cc12)CCCCCC3`, the growth was 76.2%.

Consider `COc1ccc(C(=O)Nc2cccc(C3CC(=O)c4c(cc(OC)c(OC)c4OC)O3)c2)cc1` (stereo not given), for which the growth is 9.47% (active).

For `O=C(c1cc2ccccc2o1)c1nn(-c2ccccc2)/c(=N/N=Cc2cn(-c3ccccc3)nc2-c2cc3ccccc3oc2=O)s1`, the growth was 83.1%.

With `CCCCCCCCCCCCCCCCCCOc1ccccc1CC(=O)NCC[N+]1(C)CCCC1`, the growth is 6.79% (active).

In the case of `O=C(CSc1nc(-c2ccccc2)[nH]c1S(=O)(=O)c1ccccc1)NC1CC1`, the growth was 20.1%.

As for `CC(C)N1CCN(Cc2ccc3c(NNC(=O)c4ccccc4)nc4cc(F)ccc4n23)CC1`, the growth was 17%.

As for `O=S(=O)(NCCCNc1nccc(-c2c(-c3ccc(F)c(O)c3)nc3occn23)n1)c1ccccc1`, the growth was 99.7%.

Consider `COc1cc(-c2csc(NC(=O)c3cc(-n4cnc(C)c4)cc(C(F)(F)F)c3)n2)cc(OC)c1OC`, for which the growth is 56.9%.

Take `COc1cc2c(c(OC)c1OC)CCC(c1cccc(C(=O)Nc3cccc(Br)c3)c1)O2` (stereo not given): the growth was 71.5%.

Consider `Cc1nn(-c2ccccc2)c(Oc2ccccn2)c1-c1nc2ccccc2s1`, for which the growth is 97.8%.

`CSc1nnc(-c2cnn3c2NC(c2ccccc2)C3)n1-c1ccc(C(F)(F)F)cc1` (stereo not given): the growth is 58%.

In the case of `Cc1ccc(-c2cc(-c3ccc(Cl)cc3)nc(NC(=O)c3cccnc3)n2)cc1`, the growth was 101%.

Turning to `CC1=C(C(=O)OC(C)C)C(c2ccc3c(c2)OCO3)NC(=S)N1` (stereo not given), the growth was 102%.

Consider `CCOC(=O)c1c2c(n3ccc(C)cc13)C(=O)c1ccccc1C2=O`, for which the growth is 92.8%.

Consider `O=S(=O)(NCCNc1cc(-c2c(-c3cccc(O)c3)nc3sccn23)ccn1)c1ccc(C(F)(F)F)cc1`, for which the growth was 34.8%.

Regarding `Cc1nc2ncnc(Cl)c2[nH]1`, the growth is 91.3%.

In the case of `N#Cc1nn(-c2cc(=O)[nH]c3ccc(Cl)cc23)c(N)c1C#N`, the growth was 103%.

Turning to `C#COc1cccc(Nc2ncnc3ncc(NC(=O)CCl)cc23)c1`, the growth was -73.3% [6.25 µM] (active).

Regarding `COC(=O)[C@]1(C)CCC[C@]2(C)[C@H]3C[C@H]4C(C(C)C)=C[C@]3(CC[C@H]21)[C@H]1[C@@H]4[C@@H](OCCC#N)CC[C@@H]1OCCC#N`, the growth is 33.3%.
